# Values joined by “and” are separate entries in the source; they are usually repeats but may differ in a detail not shown here. Equal values may be shown once. Active and inactive are the calls of the source.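 Rule for the calls, unless noted: active = thallium flux through the channel raised or lowered by more than 3 SD from vehicle-only wells, actives on both sides; inactive = the rest.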
# Key:
# [1] = polyglutamine-triggered caspase-3 activation inhibitors, cell-based (AID 1583); settings: polyglutamine-induced caspase-3 activation, cell assay; stronger effect = higher value;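 tested at 10 µM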
# [2] = suppressors of polyQ aggregation in yeast, 75Q-TubU reporter (AID 1593); settings: Yeast 75Q polyglutamine aggregation reporter
# [3] = inhibitors of mitochondrial cytochrome c release, biochemical, purified mitochondria (AID 1603); settings: stronger effect = lower value;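 note: mouse liver mitochondria challenged with calcium chloride; signal normalized to the plate average as 100%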
# [4] = inhibitors of polyQ protein aggregation (AID 1604); settings: polyglutamine-induced protein aggregation inhibition assay; stronger effect = higher value; tested at 2.5 µM
# [5] = enhancers of glutamate uptake in motor neurons, MN-1 cell line (AID 1612); settings: MN-1 motor neuron cells, stronger effect = higher value;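 note: tested at 1 µM final; 0% = mean of DMSO vehicle wells on each plate; positive means more glutamate uptake than control and negative means less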
# [6] = Cy5 fluorescence interference with SSB-bound oligo, artefact control for HCV NS3 helicase inhibitor project, biochemical, NIH Clinical Collection, E. coli SSB (AID 743268; call rule not given here)
# [7] = tested on: Hepatitis C virus NS3 helicase; experiment: HCV NS3 helicase inhibitors, primary screen, biochemical, fluorescence polarization, NIH Clinical Collection (AID 743270; call rule not given here); settings: NS3 helicase binding to Cy5-dT15 DNA, stronger effect = higher value, concentration not given here
# [8] = target: Single-stranded DNA-binding protein (Escherichia coli (strain K12)) (UniProt P0AGE0); experiment: E. coli SSB displacement from DNA, counter-screen for HCV NS3 helicase inhibitor project, biochemical, fluorescence polarization, NIH Clinical Collection (AID 743271; in the data active = inhibition above about 28%); settings: stronger effect = higher value, concentration not given here
# [9] = fluorescence interference in NS3h assay format, artefact control for HCV NS3 helicase inhibitor project, biochemical, NIH Clinical Collection (AID 743272; call rule not given here;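 note: HCV NS3 helicase with a Cy5 labelled single stranded DNA probe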); settings: fluorescence interference counterscreen, stronger effect = lower value
# [10] = viability rescue of complex I mutant cybrids, primary screen, cell-based, galactose medium, ATP luminescence (AID 1645843;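 active = z-score of at least 1.8 in each of two replicates, scored against plate mean and spread of sample wells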;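 note: positive z means more ATP and so rescue of galactose-driven cybrid death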); settings: complex I mutant cybrid cells, 72 h, stronger effect = higher value
# [11] = LFS_MB_P medulloblastoma growth inhibition, cell-based, chromothripsis tumors, cisplatin or BGB combos (AID 1671449; in the data active = inhibition above about 80%;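 note: cells exposed for 96 hours; 0% = vehicle DMSO and 100% = killing by high DMSO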); settings: LFS_MB_P medulloblastoma cells
# [12] = HDN33 neuroblastoma growth inhibition, cell-based, chromothripsis tumors, cisplatin or BGB combos (AID 1671450; in the data active = inhibition above about 80%;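 note: cells exposed to compound for four days; 0% = vehicle DMSO and 100% = cell killing by high DMSO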); settings: HDN33 neuroblastoma cells, stronger effect = higher value
# [13] = HTB85 osteosarcoma cell growth inhibition, synergistic combos for chromothripsis tumors, BGB or cisplatin IC20 combos (AID 1671453; in the data active = inhibition above about 80%;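 note: cells exposed for 96 hours before readout; 0% = vehicle DMSO and 100% = high DMSO killing control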); settings: HTB85 osteosarcoma cells, drug combinations, stronger effect = higher value
# F380Y/beta4 = experiment: modulators of BK channel variants, profiling panel, selectivity assay, cell-based, U2OS BacMam, thallium flux, beta subunits (AID 1259406); settings: at 30 µM;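 note: initial slope of Thallos dye fluorescence rise after thallium is added; log ratio against the mean of 0.3% DMSO vehicle wells on the same plate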
# [14] = target: Calcium-activated potassium channel subunit alpha-1 (Homo sapiens) + Leucine-rich repeat-containing protein 26 (Homo sapiens) (UniProt Q12791+Q2I0M4); experiment: as above; settings: F380Y/Slo1WT/gamma1, at 30 µM
# R275C = experiment: as above; settings: at 30 µM
# R275C/beta1 = experiment: as above; settings: at 30 µM
# R275C/beta2Delta = experiment: as above; settings: at 30 µM
# R275C/beta4 = experiment: as above; settings: at 30 µM
# R275C/Slo1WT/beta2 = experiment: as above; settings: at 30 µM
# Calcium-activated potassium channel subunit alpha-1 (Homo sapiens) + Leucine-rich repeat-containing protein 26 (Homo sapiens), sequence (Q2I0M4 whole entry, looked up, one chain of several): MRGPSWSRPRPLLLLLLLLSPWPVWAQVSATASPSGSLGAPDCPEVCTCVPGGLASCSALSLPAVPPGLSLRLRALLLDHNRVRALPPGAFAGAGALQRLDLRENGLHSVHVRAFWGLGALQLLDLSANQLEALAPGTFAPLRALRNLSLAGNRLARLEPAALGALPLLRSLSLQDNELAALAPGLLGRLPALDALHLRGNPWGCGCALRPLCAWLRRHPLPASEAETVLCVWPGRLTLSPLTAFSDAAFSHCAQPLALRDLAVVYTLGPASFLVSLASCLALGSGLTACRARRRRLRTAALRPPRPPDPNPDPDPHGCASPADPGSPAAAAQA
structure (smiles),measurement,setting,value
S=c1nc[nH]c2nc[nH]c12,inhibition,[1],26.7%
same,score,[2],1.45
same,cytochrome c release ratio,[3],0.93
same,inhibition of aggregation,[4],66.2%
same,glutamate uptake change,[5],12.1%
same,fluorescence ratio,[6],1.03 (inactive)
same,inhibition,[7],-1.36% (inactive)
same,inhibition,[8],0.29% (inactive)
same,fluorescence ratio,[9],0.99 (inactive)
same,z-score,[10],2.91 (active)
same,inhibition,"[11]; at 0.5 µM, stronger effect = higher value",-16.7% (inactive) and -25.3% (inactive) and -23.4% (inactive)
same,inhibition,"[11]; measured here: combination with BGB IC20, at 0.005 µM",-9.64% and 14% and 16.4%
same,inhibition,"[11]; measured here: combination with BGB IC40, at 0.005 µM",-23.4% and -1.54% and -20.6%
same,inhibition,"[11]; measured here: combination with BGB IC40, at 0.05 µM",-13.7% and 4.76% and 13.1%
same,inhibition,"[11]; measured here: combination with cisplatin, at 0.5 µM, stronger effect = higher value",-46.7% and -35.2% and -28.2%
same,inhibition,"[11]; measured here: combination with cisplatin, at 5 µM, stronger effect = higher value",-18.6% and -9.9% and -19.4%
same,inhibition,"[12]; BGB combo, at 5 µM",6.4% and -7.61% and -1.61%
same,inhibition,[12]; at 0.5 µM,21.5% (inactive) and -7.1% (inactive) and 2.79% (inactive)
same,inhibition,"[12]; cisplatin combo, at 5 µM",17.2% and 3.9% and 15.7%
same,inhibition,"[12]; measured here: with BGB IC20 combination, at 0.5 µM",17.6% and -24.1% and -7.78%
same,inhibition,"[12]; measured here: with cisplatin IC20 combination, at 0.5 µM",11.8% and -15.2% and -7.14%
same,inhibition,"[12]; single agent, at 5 µM",55.5% and 46.9% and 55.8%
same,inhibition,[13]; at 0.5 µM,-18.6% (inactive) and -13.7% (inactive) and -28.1% (inactive)
same,inhibition,"[13]; measured here: with BGB IC20, at 0.5 µM",-53.8% and -19.7% and -40.4%
same,inhibition,"[13]; measured here: with BGB IC20, at 5 µM",-9.25% and -19% and -8.77%
same,inhibition,"[13]; measured here: with cisplatin IC20, at 0.5 µM",-18.6% and -5.87% and -28%
same,inhibition,"[13]; measured here: with cisplatin IC20, at 5 µM",-12.1% and 4.25% and -34.8%
same,inhibition,"[13]; single agent, at 5 µM",18.8% and -4.98% and -9.17%
same,log fold change Tl+ flux,F380Y/beta4,-0.00864 (inactive)
same,log fold change Tl+ flux,[14],-0.0406 (inactive)
same,log fold change Tl+ flux,R275C,-0.0342 (inactive)
same,log fold change Tl+ flux,R275C/beta1,0.0271 (inactive)
same,log fold change Tl+ flux,R275C/beta2Delta,-0.0376 (inactive)
same,log fold change Tl+ flux,R275C/beta4,-0.0907 (inactive)
same,log fold change Tl+ flux,R275C/Slo1WT/beta2,0.0711 (inactive)
CCCc1cc(=O)[nH]c(=S)[nH]1,inhibition,[1],-28.5%
same,score,[2],1.06
same,cytochrome c release ratio,[3],1.02
same,inhibition of aggregation,[4],48%
same,glutamate uptake change,[5],4.57%
same,fluorescence ratio,[6],1.04 (inactive)
same,inhibition,[7],-1.36% (inactive)
same,inhibition,[8],0.29% (inactive)
same,fluorescence ratio,[9],0.97 (inactive)
same,z-score,[10],0.835 (inactive)
same,log fold change Tl+ flux,F380Y/beta4,0.0238 (inactive)
same,log fold change Tl+ flux,[14],0.00637 (inactive)
same,log fold change Tl+ flux,R275C,-0.0214 (inactive)
same,log fold change Tl+ flux,R275C/beta1,-0.00439 (inactive)
same,log fold change Tl+ flux,R275C/beta2Delta,-0.0158 (inactive)
same,log fold change Tl+ flux,R275C/beta4,-0.0141 (inactive)
same,log fold change Tl+ flux,R275C/Slo1WT/beta2,0.0488 (inactive)
N[C@@H](Cc1cc(I)c(Oc2cc(I)c(O)c(I)c2)c(I)c1)C(=O)O,fluorescence ratio,[6],0.87 (inactive)
same,inhibition,[7],0.45% (inactive)
same,inhibition,[8],0.29% (inactive)
same,fluorescence ratio,[9],0.88 (inactive)
same,z-score,[10],-1.38 (inactive) and -0.805 (inactive)
same,log fold change Tl+ flux,F380Y/beta4,0.107 (active)
same,log fold change Tl+ flux,[14],0.0246 (inactive)
same,log fold change Tl+ flux,R275C,0.00175 (inactive)
same,log fold change Tl+ flux,R275C/beta1,0.0456 (inactive)
same,log fold change Tl+ flux,R275C/beta2Delta,0.134 (active)
same,log fold change Tl+ flux,R275C/beta4,0.234 (active)
same,log fold change Tl+ flux,R275C/Slo1WT/beta2,0.0236 (inactive)
CC1=NS(=O)(=O)c2cc(Cl)ccc2N1,fluorescence ratio,[6],1 (inactive)
same,inhibition,[7],5.94% (inactive)
same,inhibition,[8],4.52% (inactive)
same,fluorescence ratio,[9],0.99 (inactive)
same,log fold change Tl+ flux,F380Y/beta4,-0.0353 (inactive)
same,log fold change Tl+ flux,[14],-0.0135 (inactive)
same,log fold change Tl+ flux,R275C,-0.00922 (inactive)
same,log fold change Tl+ flux,R275C/beta1,0.0109 (inactive)
same,log fold change Tl+ flux,R275C/beta2Delta,0.00734 (inactive)
same,log fold change Tl+ flux,R275C/beta4,0.0187 (inactive)
same,log fold change Tl+ flux,R275C/Slo1WT/beta2,0.0541 (inactive)
CC(COc1ccccc1)N(CCCl)Cc1ccccc1 (configuration not stated),inhibition,[1],31.4%
same,score,[2],0.5
same,cytochrome c release ratio,[3],4.04
same,inhibition of aggregation,[4],33.3%
same,glutamate uptake change,[5],18.7%
same,fluorescence ratio,[6],1.06 (inactive)
same,inhibition,[7],-5% (inactive)
same,inhibition,[8],-0.48% (inactive)
same,fluorescence ratio,[9],0.95 (inactive)
same,z-score,[10],-0.605 (inactive) and -1.23 (inactive)
same,log fold change Tl+ flux,F380Y/beta4,-0.0516 (inactive)
same,log fold change Tl+ flux,[14],-0.0217 (inactive)
same,log fold change Tl+ flux,R275C,-0.0819 (inactive)
same,log fold change Tl+ flux,R275C/beta1,0.0364 (inactive)
same,log fold change Tl+ flux,R275C/beta2Delta,-0.0434 (inactive)
same,log fold change Tl+ flux,R275C/beta4,0.0533 (inactive)
same,log fold change Tl+ flux,R275C/Slo1WT/beta2,-0.0106 (inactive)

# — PubChem BioAssay
